KDM5B inhibitor: KDM5B demethylase inhibition; Q9UGL1; KDM5B demethylase, FDH-coupled NADH fluorescence (FDH is formaldehyde dehydrogenase); AID 1347165; Potency, µM (series often up to 57.7 µM), hits mostly inhibitors; hit rate 2.6% among 220,000; also: nearly all actives have a fitted effect of over 70% in size
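Inhibition is measured as reduced NADH fluorescence generation from FDH coupling to formaldehyde release. Truncated KDM5BΔAP at 200 nM final acts on H3K4me3 peptide (12.5 µM in substrate mix) in pH 7.5 HEPES buffer with Tween-20, 30 min, room temperature.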
IP6K1 inhibitor: IP6K1 kinase inhibition | AID 1645851 | activity change, % (series mostly up to about 58 µM) | Q92551 | hit rate 0.81% among 140,000 | IP6K1 kinase, ADP-Glo luminescence, 2 h; hits give low values; in the data active = activity change below about -25%
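ADP-Glo luminescence measures ADP made by human IP6K1 during a 2 h RT reaction with ATP/IP6 (mix at 1.3 mM/130 uM); top library doses 57.5 and 19.1 uM final.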
SNCA expr inhib: SNCA gene expression inhibition; HEK-293 SNCA-luciferase knock-in, luminescence, 24 h; hit rate 0.17% among 140,000; Potency, µM (highest dose often 57.2 µM), usual class: inhibitors; also: nearly all actives have a fitted effect of over 45% in size
HEK293 viab: reduces viability of HEK-293 SNCA reporter cells | HEK-293-SNCA-luc viability, GF-AFC fluorescence, 24 h | Potency, µM (titrated, usually from 57.1 µM), hits mostly cytotoxic | hit rate 0.12% among 150,000; also: nearly all actives have a fitted effect of over 30% in size
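HEK-293-SNCA-luc cells (1500/well) plated 24 h, then exposed 24 h to a dilution series; GF-AFC added 30 min at 37C, fluorescence 405/540 nm; normalised to medium-only and DMSO wells, Hill fit.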
IP6K1 inh cnf: human IP6K1 inhibition, confirmatory. shares compounds with IP6K1 inhibitor. recombinant IP6K1 kinase, ADP-Glo luminescence, 2 h. Potency, µM (doses to about 49 µM), hits mostly inhibitors. hit rate 13% among 1,200; also: nearly all actives have a fitted effect of over 65% in size
Numbers stand for hits. A selection: hits, their analogues and other compounds. The true share with any hit is near 2.8%. Unless noted, calls follow the shape of the dose curve; as a rule, active = well fitted curve in the direction sought with a large enough effect; inconclusive = small, poorly fitted or top-dose-only effect, or another doubt; inactive = no such curve, though single readings can be large; an effect the other way counts as inactive or inconclusive.

`COc1ccc(NC(=O)C(=O)NCC2(c3ccccc3)CCCC2)c(OC)c1` gave KDM5B inhibitor inactive, IP6K1 inhibitor -27, SNCA expr inhib inactive, HEK293 viab inactive and IP6K1 inh cnf inactive.
Screening COc1ccccc1C(=O)NCCc1sc2nc(-c3ccc(F)cc3)nn2c1C returned KDM5B inhibitor inactive.
CCCS(=O)(=O)NCC1CN(CC2CC2)CC12CCCCC2 (configuration not stated) was read as IP6K1 inhibitor inactive, SNCA expr inhib inactive and HEK293 viab inconclusive.
CCS(=O)(=O)Nc1ccc(C(=O)N2CCN(C(C)=O)CC(O)C2)cc1 (configuration not stated) was read as KDM5B inhibitor inactive, IP6K1 inhibitor inactive, SNCA expr inhib inactive and HEK293 viab inactive.
Screening Cc1cc(F)ccc1-c1[nH]nc2ncc(-c3ccnn3C)nc12 returned KDM5B inhibitor inconclusive, IP6K1 inhibitor inactive, SNCA expr inhib inactive and HEK293 viab inactive.
O=C(Cn1ccn2nc(-c3ccccc3)c(CO)c2c1=O)Nc1cccc(F)c1 was read as KDM5B inhibitor 17.8µM, IP6K1 inhibitor inactive, SNCA expr inhib inactive and HEK293 viab inactive.
For Cc1cnc(Nc2cccc(CN3CCOCC3)c2)nc1Nc1cccc(S(=O)(=O)NC(C)(C)C)c1 the results were IP6K1 inhibitor inactive, SNCA expr inhib inactive, HEK293 viab inactive and IP6K1 inh cnf inactive.
Screening COc1cc(C(=O)NC2CCN(C)CC2)ccc1Nc1ncc2c(n1)N(C1CCCC1)CCC(=O)N2C(C)C returned SNCA expr inhib inactive and HEK293 viab inactive.
Screening CC(C)NC(=O)c1nc(C(C)(C)C)c2ccccn12 returned KDM5B inhibitor 112µM, IP6K1 inhibitor inactive, SNCA expr inhib inactive and HEK293 viab inactive.
`Cc1ccc(C(C)C)c(OCC(=O)Nc2cccc(-c3nc4ncccc4o3)c2)c1` gave KDM5B inhibitor inconclusive, IP6K1 inhibitor inactive, SNCA expr inhib inactive and HEK293 viab inactive.
O=C(O)CCC(=O)N[C@H]1CCN2C(=O)c3cc(/C=C/c4ccccc4)ccc3NC(=O)[C@H]12 was read as KDM5B inhibitor 39.8µM, IP6K1 inhibitor inactive, SNCA expr inhib inactive and HEK293 viab inactive.
`CCOC(=O)C1CCN(c2c(C(=O)c3ccc(OCC)cc3)cnc3ccc(OC)cc23)CC1` gave KDM5B inhibitor inconclusive, IP6K1 inhibitor -33, SNCA expr inhib inconclusive, HEK293 viab inconclusive and IP6K1 inh cnf inactive.
Screening O=C1CC(c2ccccc2)Cc2[nH]c(=O)c(C(=O)Nc3cccc(F)c3)cc21 (configuration not stated) returned KDM5B inhibitor inconclusive, IP6K1 inhibitor -93, SNCA expr inhib inactive, HEK293 viab inactive and IP6K1 inh cnf inactive.
CC(C)(C)c1ccc(C(CC(=O)O)NC(=O)Cc2ccc(F)cc2)cc1 (configuration not stated) was read as KDM5B inhibitor inactive.
For COc1cccc(Nc2cc(-c3cccs3)nc3c(C)noc23)c1 the results were KDM5B inhibitor 35µM, IP6K1 inhibitor -25, SNCA expr inhib inactive, HEK293 viab inactive and IP6K1 inh cnf inconclusive.
For CN(C)CCNC(=O)c1ccc2c(=O)n3c(nc2c1)CCCCC3 the results were KDM5B inhibitor inactive, IP6K1 inhibitor inactive, SNCA expr inhib inactive and HEK293 viab inactive.
For CC1Cc2ccccc2N1S(=O)(=O)c1nnc(NC(=O)c2cccc(F)c2)s1 (configuration not stated) the results were KDM5B inhibitor inactive, IP6K1 inhibitor inactive, SNCA expr inhib inactive and HEK293 viab inactive.
Screening Cc1nc2sc(C(=O)NCc3ccc(Cl)cc3)c(NC(=O)c3ccccc3)c2c(C)c1C returned KDM5B inhibitor inconclusive, IP6K1 inhibitor inactive, SNCA expr inhib inactive and HEK293 viab inactive.
Cn1nc(-c2nc(C3CCOC3)no2)cc1-c1ccccc1 (configuration not stated) was read as KDM5B inhibitor inactive, IP6K1 inhibitor inactive, SNCA expr inhib inactive and HEK293 viab inactive.
Screening Cc1ccc(-c2ccc3nnc(CNC(=O)c4ccc(N(C)C)cc4)n3n2)cc1C returned KDM5B inhibitor inactive, IP6K1 inhibitor inactive, SNCA expr inhib inactive and HEK293 viab inactive.
COc1ccccc1-c1nc2c(c(SCc3cc(C)ccc3C)n1)Cc1c(CO)cnc(C)c1O2 was read as KDM5B inhibitor inconclusive, IP6K1 inhibitor -27, SNCA expr inhib inactive, HEK293 viab inactive and IP6K1 inh cnf inactive.
